Data published in PubChem BioAssay (NCATS).
Results filed as inconclusive are left out. Activity calls are given as the source filed them. Unless noted, calls come from the whole dose curve; as a rule, active = well fitted curve in either direction with a large enough effect (not every such curve was filed as active); inconclusive = small, poorly fitted or top-dose-only effect, or another doubt; inactive = flat fitted curve, though single readings scatter. Residues, ends and D or L forms follow the SMILES beside them.

Experiments:
[1] = molecular target: Lysosomal acid glucosylceramidase (Homo sapiens) (UniProt P04062); experiment: Glucocerebrosidase-p2 (AID 348; in the data active = potency below about 10 µM; note: potency is the fitted concentration of half-maximal effect); details: purified GBA, blue fluorogenic substrate, 40 min
Chain of Lysosomal acid glucosylceramidase (Homo sapiens) (P04062 whole entry, looked up): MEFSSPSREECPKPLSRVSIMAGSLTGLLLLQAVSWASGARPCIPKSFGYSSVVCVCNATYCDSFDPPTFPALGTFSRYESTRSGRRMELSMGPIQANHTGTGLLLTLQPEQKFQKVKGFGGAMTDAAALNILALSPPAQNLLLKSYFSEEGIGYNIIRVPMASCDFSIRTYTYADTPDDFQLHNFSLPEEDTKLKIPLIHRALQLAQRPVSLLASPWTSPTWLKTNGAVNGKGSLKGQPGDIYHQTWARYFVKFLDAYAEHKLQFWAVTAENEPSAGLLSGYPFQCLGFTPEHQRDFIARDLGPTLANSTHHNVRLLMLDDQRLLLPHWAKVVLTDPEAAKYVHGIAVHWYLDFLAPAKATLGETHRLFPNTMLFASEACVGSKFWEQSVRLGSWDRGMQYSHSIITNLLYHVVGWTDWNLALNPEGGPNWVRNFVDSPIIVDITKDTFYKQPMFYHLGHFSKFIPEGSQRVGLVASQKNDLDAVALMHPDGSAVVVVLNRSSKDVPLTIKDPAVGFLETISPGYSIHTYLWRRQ
Method in brief: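 Normal human glucocerebrosidase (0.2 nM) with blue fluorogenic substrate (80 uM final) in citrate/phosphate pH 5.9 with 10mM sodium taurocholate, 0.01% tween-20; 40 min RT, NaOH/glycine stop; fluorescence Ex 365/Em 440; AC50 from a titration from 0.6 nM upwards.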

[2] = AP1 Signaling Pathway (AID 357); details: ME-180 AP-1-bla reporter, EGF-induced, beta-lactamase ratio, 5 h; at 7.69 µM (top of the series) unless noted;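 note: ME-180 reporter cells stimulated with EGF at its EC50 level; % is set by controls: 0 for no effect and ±100 for the full control effect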
Method in brief: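 Cells are seeded overnight, exposed to compound titrations and an EC50 level of EGF for 5 hours at 37 °C, then loaded with CCF4 dye for 2.5 hours. Beta-lactamase activity under the AP-1 element is read as a blue/green ratio.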

[3] = NFAT Signaling Pathway (AID 444); details: Jurkat NFAT-bla M1, carbachol, beta-lactamase ratio, 5 h; at 7.69 µM (top of the series) unless noted;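 note: carbachol stimulus at about its EC50 of 1 µM final; % is set by controls: 0 for no effect and ±100 for the full control effect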
Method in brief: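 Read-out: CCF4 FRET ratio (460 nm/530 nm) after 1 h RT dye loading, used for %activity and AC50 from titration series. Cells: Jurkat NFAT-β-lactamase/M1 line, treated with compound plus 1 uM carbachol for 5 h, 37 °C.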

[4] = Stat Signaling Pathway (AID 446); details: ME-180 (cervical carcinoma) SIE beta-lactamase reporter, IL-6 stimulated, 5 h; at 7.69 µM (top of the series) unless noted;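 note: ME-180 cervical cancer cells given 40 pM IL-6 alongside compound; SIE-controlled beta-lactamase reporter measured as 460/530 nm FRET emission ratio; % is set by controls: 0 for no effect and ±100 for the full control effect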
Method in brief: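 FRET read-out (405 nm excitation, 460/530 nm emission) of a beta-lactamase reporter under a STAT-inducible element in ME-180 cervical carcinoma cells. Cells with compound receive 40 pM IL-6 for 5 h. Values are normalised to AC90 stimulation and AC90 JAK-inhibitor controls.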

[5] = molecular target: Glucocorticoid receptor (Homo sapiens) (UniProt P04150); experiment: GR-GFP Redistribution (AID 450;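 active = compounds whose dose series gives a full or clear partial fitted curve of increased nuclear translocation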; note: potency is the fitted concentration of half-maximal effect); details: U2OS GR-GFP nuclear translocation, laser cytometry, 2 h
Chain of Glucocorticoid receptor (Homo sapiens) (P04150 whole entry, looked up, the tested form may be a part): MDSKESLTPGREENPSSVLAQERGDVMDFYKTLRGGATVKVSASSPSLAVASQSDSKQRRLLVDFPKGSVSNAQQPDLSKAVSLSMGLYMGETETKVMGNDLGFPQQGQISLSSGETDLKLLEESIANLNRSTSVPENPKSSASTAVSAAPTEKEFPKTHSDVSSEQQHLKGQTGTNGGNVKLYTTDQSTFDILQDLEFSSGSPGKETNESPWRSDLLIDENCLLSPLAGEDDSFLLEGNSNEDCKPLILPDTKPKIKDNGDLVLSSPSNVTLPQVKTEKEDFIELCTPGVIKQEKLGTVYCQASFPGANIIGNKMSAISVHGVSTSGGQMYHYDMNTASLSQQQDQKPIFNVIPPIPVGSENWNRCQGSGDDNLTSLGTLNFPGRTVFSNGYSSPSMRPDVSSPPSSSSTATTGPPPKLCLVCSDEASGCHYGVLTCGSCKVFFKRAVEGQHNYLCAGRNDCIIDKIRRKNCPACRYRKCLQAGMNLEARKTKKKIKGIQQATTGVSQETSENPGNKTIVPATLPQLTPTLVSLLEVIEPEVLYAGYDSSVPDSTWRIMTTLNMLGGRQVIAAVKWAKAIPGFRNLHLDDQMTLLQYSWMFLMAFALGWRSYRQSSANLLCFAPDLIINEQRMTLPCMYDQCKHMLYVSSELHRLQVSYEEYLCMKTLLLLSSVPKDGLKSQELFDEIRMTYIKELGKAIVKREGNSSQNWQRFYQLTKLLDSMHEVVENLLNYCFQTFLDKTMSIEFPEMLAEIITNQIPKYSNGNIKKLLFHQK

[6] = molecular target: Glucocorticoid receptor (Homo sapiens) (UniProt P04150); experiment: GR-EFC Redistribution (AID 451; calls by dose curve; note: potency is the fitted concentration of half-maximal effect); details: CHO-K1 GR-EFC translocation, beta-gal luminescence, 2 h
Method in brief: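 Translocation of GR-ED fusion to nuclear EA restores b-gal, read by luminescence after 1 h room-temperature detection. Engineered CHO-K1 biosensor cells, 1,000/well, exposed 2 h at 37 C to titrations up to 46 uM final.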

[7] = molecular target: Mitogen-activated protein kinase 10 (Mus musculus) (UniProt Q61831); experiment: JNK3 AlphaScreen Assay (AID 530); details: JNK3 lysate, c-Jun phosphorylation; series mostly up to 11.4 µM;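 note: kinase came from lysate of stimulated human HepG2 cells; signal reports phosphorylation of biotinylated GST-cJun 1-79 at Ser73 with 10 µM ATP; % is set by controls: 0 for no effect and ±100 for the full control effect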
Method in brief: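 Kinase buffer: 20 mM Tris-HCl pH 7.6, 10 mM MgCl2, 1 mM DTT, 0.1 mM Na3VO4, 0.01% Tween-20; ATP 10 uM. Substrate biotin-GST-cJun(1-79), enzyme from activated HepG2 lysates. Detection by Ser73 phospho-antibody AlphaScreen.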

[8] = molecular target: 3',5'-cyclic-AMP phosphodiesterase 4B (Homo sapiens) (UniProt Q07343); experiment: qHTS Assay for Inhibitors of PDE-IV (AID 607; active = well fitted activation curve with a large enough effect in the main read-out, with a control signal flat, not every such curve was filed as active; note: % of control where 0% means no effect); details: HEK293 ACTOne CNG channel cells, membrane potential fluorescence; series mostly up to 22.9 µM
Chain of 3',5'-cyclic-AMP phosphodiesterase 4B (Homo sapiens) (Q07343 whole entry, looked up): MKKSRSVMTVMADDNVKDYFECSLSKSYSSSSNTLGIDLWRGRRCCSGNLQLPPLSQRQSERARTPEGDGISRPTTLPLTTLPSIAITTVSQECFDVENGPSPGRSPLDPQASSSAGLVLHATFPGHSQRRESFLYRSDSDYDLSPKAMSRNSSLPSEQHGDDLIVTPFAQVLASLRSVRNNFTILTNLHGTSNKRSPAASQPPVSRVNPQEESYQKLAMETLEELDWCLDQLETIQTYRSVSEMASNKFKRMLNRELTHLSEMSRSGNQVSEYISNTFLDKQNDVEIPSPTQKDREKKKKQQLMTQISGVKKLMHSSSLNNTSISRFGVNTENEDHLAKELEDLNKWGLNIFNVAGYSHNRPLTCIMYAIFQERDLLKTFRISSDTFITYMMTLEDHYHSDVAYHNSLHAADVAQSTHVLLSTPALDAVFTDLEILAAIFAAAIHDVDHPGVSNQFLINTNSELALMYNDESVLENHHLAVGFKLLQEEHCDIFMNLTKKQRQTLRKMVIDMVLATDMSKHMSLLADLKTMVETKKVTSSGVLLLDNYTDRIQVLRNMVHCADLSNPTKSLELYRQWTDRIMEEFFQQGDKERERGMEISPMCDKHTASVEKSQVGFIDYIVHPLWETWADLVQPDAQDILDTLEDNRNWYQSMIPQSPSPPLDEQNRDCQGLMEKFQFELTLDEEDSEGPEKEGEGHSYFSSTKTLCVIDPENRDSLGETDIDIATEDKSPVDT
Method in brief: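 Cell-based read-out of cAMP via a modified cyclic nucleotide-gated channel and membrane potential dye (535/590 nm) in HEK293 cells expressing PDE4 endogenously. Compounds tested up to 22.9 uM final; 100 uM RO 20-1724 reference.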

O=S(=O)(c1ccc2ccccc2c1)N1CCN(S(=O)(=O)c2ccc3ccccc3c2)CC1
inactive: Potency [1] > 11.4 µM | activity change, negative = inhibition [2] -2.95% | activity change, negative = inhibition [3] -5.78% | activity, negative = inhibition [4] 0.106% | Potency [5] > 46 µM | Potency [6] > 9.22 µM | Potency [7] | Potency [8]

O=C(O)[C@@H]1CCCN1Cc1cc2ccccc2c2ccccc12
inactive: Potency [1] > 11.4 µM | activity change, negative = inhibition [2] 21.6% | activity change, negative = inhibition [3] 17.3% | activity, negative = inhibition [4] 2.3% | Potency [5] > 46 µM | Potency [6] > 9.22 µM | Potency [7] | Potency [8]

COc1c2c(c3c(c1CCC(=O)O)OC(C)(C)C=C3)OC(C)(C)C=C2
inactive: Potency [1] > 11.4 µM | activity change, negative = inhibition [2] -1.7% | activity change, negative = inhibition [3] 13.1% | activity, negative = inhibition [4] -3.06% | Potency [5] > 46 µM | Potency [6] > 9.22 µM | Potency [7] | Potency [8]

CN(C)Cc1cc(C(=O)O)cc(CN(C)C)c1O
inactive: Potency [1] > 11.4 µM | activity change, negative = inhibition [2] 4.91% | activity change, negative = inhibition [3] 3.37% | activity, negative = inhibition [4] -1.77% | Potency [5] > 46 µM | Potency [6] > 9.22 µM | Potency [7] | Potency [8]

CCSCCCC(=O)O
inactive: Potency [1] > 11.4 µM | activity change, negative = inhibition [2] -6.6% | activity change, negative = inhibition [3] 2.17% | activity, negative = inhibition [4] 8.19% | Potency [5] > 46 µM | Potency [6] > 9.22 µM | Potency [7] | Potency [8]

CN1[C@@H](c2ccccc2)CC(=NO)C[C@H]1c1ccccc1
inactive: Potency [1] > 11.4 µM | activity change, negative = inhibition [2] 0.163% | activity change, negative = inhibition [3] -20.1% | activity, negative = inhibition [4] 5.8% | Potency [5] > 46 µM | Potency [6] > 9.22 µM | Potency [7] | Potency [8]

C[C@@H](NC(=O)C1(N)CCCC1)C(=O)O (HELM PEPTIDE1{[NC1(C(=O)[*:2])CCCC1].[dA]}$$$$V2.0)
inactive: Potency [1] > 11.4 µM | activity change, negative = inhibition [2] 5.64% | activity change, negative = inhibition [3] 15.7% | activity, negative = inhibition [4] 6.26% | Potency [5] > 46 µM | Potency [6] > 9.22 µM | Potency [7] | Potency [8]

CC(C)[C@@H](C(=O)O)N1C(=O)c2ccccc2C1=O
inactive: Potency [1] > 11.4 µM | activity change, negative = inhibition [2] -2.02% | activity change, negative = inhibition [3] -8.21% | activity, negative = inhibition [4] 2.83% | Potency [5] > 46 µM | Potency [6] > 9.22 µM | Potency [7] | Potency [8]

c1ccc(CN2CCC3(CC2)SSC2(CCN(Cc4ccccc4)CC2)SS3)cc1
inactive: Potency [1] > 11.4 µM | activity change, negative = inhibition [2] 3.33% | activity change, negative = inhibition [3] 3.92% | activity, negative = inhibition [4] -1.41% | Potency [5] > 46 µM | Potency [6] > 9.22 µM | Potency [7] | Potency [8]

CCc1ccc(CCC(=O)O)nc1
inactive: Potency [1] > 11.4 µM | activity change, negative = inhibition [2] 0.964% | activity change, negative = inhibition [3] -3.46% | activity, negative = inhibition [4] -13.2% | Potency [5] > 46 µM | Potency [6] > 9.22 µM | Potency [7] | Potency [8]

NS(=O)(=O)c1ccc(NC(=O)Nc2cccc3ccccc23)cc1
inactive: Potency [1] > 11.4 µM | activity change, negative = inhibition [2] -4.66% | activity change, negative = inhibition [3] 12.6% | activity, negative = inhibition [4] -9.73% | Potency [5] > 46 µM | Potency [6] > 9.22 µM | Potency [7] | Potency [8]

Nc1ccn([C@H]2O[C@H](CO)[C@@H]3[O][Sn]([c]4ccccc4)([c]4ccccc4)[O][C@H]32)c(=O)n1
inactive: Potency [1] > 11.4 µM | activity change, negative = inhibition [2] -22.1% | activity change, negative = inhibition [3] -9.06% | activity, negative = inhibition [4] -20.4% | Potency [5] > 46 µM | Potency [6] > 9.22 µM | Potency [7] | Potency [8]

NCCNC[C@H](O)CO
inactive: Potency [1] > 11.4 µM | activity change, negative = inhibition [2] -9.92% | activity change, negative = inhibition [3] 7.58% | activity, negative = inhibition [4] 3.6% | Potency [5] > 46 µM | Potency [6] > 9.22 µM | Potency [7] | Potency [8]

C#CCOC(=O)[C@H](N)CC(N)=O
inactive: Potency [1] > 11.4 µM | activity change, negative = inhibition [2] 0.665% | activity change, negative = inhibition [3] 13.9% | activity, negative = inhibition [4] -0.998% | Potency [5] > 46 µM | Potency [6] > 9.22 µM | Potency [7] | Potency [8]

CC1=C(/C=C\C(=O)O)C(C)(C)CCC1
inactive: Potency [1] > 11.4 µM | activity change, negative = inhibition [2] 4.18% | activity change, negative = inhibition [3] 11.9% | activity, negative = inhibition [4] 0.469% | Potency [5] > 46 µM | Potency [6] > 9.22 µM | Potency [7] | Potency [8]

S=C1NCN2CCN(CC2)CNC(=S)C(=S)NCN2CCN(CC2)CNC1=S
inactive: Potency [1] > 11.4 µM | activity change, negative = inhibition [2] 3.32% | activity change, negative = inhibition [3] -3.6% | activity, negative = inhibition [4] 3.07% | Potency [5] > 46 µM | Potency [6] > 9.22 µM | Potency [7] | Potency [8]

O=C(O)CCC(=O)c1ccc[nH]1
inactive: Potency [1] > 11.4 µM | activity change, negative = inhibition [2] -0.936% | activity change, negative = inhibition [3] 3.55% | activity, negative = inhibition [4] 3.5% | Potency [5] > 46 µM | Potency [6] > 9.22 µM | Potency [7] | Potency [8]
